Columns and labels:
[1] = biological target: Ephrin type-A receptor 4 (Homo sapiens) (UniProt P54764); settings: at 1 µM
[2] = biological target: Ephrin type-A receptor 5 (Homo sapiens) (UniProt P54756); settings: at 1 µM
[3] = biological target: Ephrin type-A receptor 5 (Homo sapiens) (UniProt P54756); settings: at 10 µM
[4] = biological target: Ephrin type-A receptor 7 (Homo sapiens) (UniProt Q15375); settings: at 1 µM
[5] = biological target: Ephrin type-A receptor 7 (Homo sapiens) (UniProt Q15375); settings: at 10 µM
[6] = biological target: T1, Ephrin type-A receptor 8 (Homo sapiens) (UniProt P29322); settings: at 1 µM
T1 sequence (whole entry): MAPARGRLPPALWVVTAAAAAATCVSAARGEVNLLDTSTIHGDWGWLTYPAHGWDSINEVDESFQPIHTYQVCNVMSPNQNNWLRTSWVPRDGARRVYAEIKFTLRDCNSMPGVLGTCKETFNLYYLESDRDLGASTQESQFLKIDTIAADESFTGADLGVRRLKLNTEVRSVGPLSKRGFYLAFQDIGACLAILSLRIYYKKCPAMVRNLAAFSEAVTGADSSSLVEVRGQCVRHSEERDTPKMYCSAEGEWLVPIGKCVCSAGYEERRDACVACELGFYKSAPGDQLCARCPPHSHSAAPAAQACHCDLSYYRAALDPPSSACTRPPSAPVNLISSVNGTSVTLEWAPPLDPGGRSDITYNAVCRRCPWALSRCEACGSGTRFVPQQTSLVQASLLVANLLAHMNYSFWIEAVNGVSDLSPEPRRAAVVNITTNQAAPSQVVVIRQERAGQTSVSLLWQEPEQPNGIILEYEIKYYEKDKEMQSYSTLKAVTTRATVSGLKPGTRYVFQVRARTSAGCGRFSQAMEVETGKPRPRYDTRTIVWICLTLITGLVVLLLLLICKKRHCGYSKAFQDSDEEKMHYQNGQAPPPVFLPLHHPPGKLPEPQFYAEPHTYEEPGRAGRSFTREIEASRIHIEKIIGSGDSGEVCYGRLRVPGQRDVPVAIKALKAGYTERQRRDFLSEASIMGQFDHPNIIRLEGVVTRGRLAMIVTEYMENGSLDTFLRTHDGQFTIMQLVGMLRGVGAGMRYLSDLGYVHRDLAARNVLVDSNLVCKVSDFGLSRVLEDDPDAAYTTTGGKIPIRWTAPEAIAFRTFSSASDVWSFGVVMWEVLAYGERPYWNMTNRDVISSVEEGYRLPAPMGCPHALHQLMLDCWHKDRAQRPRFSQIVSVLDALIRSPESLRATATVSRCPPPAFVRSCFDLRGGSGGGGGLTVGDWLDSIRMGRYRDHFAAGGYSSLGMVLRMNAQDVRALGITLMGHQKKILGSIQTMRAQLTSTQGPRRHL

[7] = biological target: T2, Ephrin type-B receptor 1 (Homo sapiens) (UniProt P54762); settings: at 1 µM
T2 sequence (whole entry): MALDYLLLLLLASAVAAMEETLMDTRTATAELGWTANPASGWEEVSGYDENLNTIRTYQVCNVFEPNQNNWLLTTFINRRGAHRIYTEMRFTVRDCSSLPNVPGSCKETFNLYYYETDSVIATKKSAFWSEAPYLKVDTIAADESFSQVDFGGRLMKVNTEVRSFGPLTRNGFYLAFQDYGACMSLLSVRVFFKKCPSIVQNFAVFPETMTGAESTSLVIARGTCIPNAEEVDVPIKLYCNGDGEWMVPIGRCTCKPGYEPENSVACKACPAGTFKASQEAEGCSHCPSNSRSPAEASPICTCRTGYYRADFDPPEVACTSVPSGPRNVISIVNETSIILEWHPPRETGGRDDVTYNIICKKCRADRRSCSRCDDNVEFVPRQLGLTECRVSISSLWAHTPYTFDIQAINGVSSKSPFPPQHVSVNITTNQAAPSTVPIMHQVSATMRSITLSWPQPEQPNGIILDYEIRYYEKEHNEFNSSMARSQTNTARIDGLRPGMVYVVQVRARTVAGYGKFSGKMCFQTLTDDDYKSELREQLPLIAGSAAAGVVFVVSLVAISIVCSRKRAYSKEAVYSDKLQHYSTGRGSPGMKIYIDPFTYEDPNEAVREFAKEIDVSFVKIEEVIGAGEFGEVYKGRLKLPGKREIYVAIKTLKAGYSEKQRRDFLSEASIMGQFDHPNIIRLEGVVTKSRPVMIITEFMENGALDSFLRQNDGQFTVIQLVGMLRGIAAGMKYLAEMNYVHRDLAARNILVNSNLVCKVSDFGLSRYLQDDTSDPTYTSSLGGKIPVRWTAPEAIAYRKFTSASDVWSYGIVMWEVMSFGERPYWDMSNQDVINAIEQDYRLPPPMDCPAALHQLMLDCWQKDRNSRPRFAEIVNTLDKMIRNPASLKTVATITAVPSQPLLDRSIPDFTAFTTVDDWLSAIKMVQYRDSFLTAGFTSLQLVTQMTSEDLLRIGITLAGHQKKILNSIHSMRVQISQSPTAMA

[8] = biological target: T2, Ephrin type-B receptor 1 (Homo sapiens); settings: at 10 µM
[9] = biological target: T3, Ephrin type-B receptor 3 (Homo sapiens) (UniProt P54753); settings: at 1 µM
T3 sequence (whole entry): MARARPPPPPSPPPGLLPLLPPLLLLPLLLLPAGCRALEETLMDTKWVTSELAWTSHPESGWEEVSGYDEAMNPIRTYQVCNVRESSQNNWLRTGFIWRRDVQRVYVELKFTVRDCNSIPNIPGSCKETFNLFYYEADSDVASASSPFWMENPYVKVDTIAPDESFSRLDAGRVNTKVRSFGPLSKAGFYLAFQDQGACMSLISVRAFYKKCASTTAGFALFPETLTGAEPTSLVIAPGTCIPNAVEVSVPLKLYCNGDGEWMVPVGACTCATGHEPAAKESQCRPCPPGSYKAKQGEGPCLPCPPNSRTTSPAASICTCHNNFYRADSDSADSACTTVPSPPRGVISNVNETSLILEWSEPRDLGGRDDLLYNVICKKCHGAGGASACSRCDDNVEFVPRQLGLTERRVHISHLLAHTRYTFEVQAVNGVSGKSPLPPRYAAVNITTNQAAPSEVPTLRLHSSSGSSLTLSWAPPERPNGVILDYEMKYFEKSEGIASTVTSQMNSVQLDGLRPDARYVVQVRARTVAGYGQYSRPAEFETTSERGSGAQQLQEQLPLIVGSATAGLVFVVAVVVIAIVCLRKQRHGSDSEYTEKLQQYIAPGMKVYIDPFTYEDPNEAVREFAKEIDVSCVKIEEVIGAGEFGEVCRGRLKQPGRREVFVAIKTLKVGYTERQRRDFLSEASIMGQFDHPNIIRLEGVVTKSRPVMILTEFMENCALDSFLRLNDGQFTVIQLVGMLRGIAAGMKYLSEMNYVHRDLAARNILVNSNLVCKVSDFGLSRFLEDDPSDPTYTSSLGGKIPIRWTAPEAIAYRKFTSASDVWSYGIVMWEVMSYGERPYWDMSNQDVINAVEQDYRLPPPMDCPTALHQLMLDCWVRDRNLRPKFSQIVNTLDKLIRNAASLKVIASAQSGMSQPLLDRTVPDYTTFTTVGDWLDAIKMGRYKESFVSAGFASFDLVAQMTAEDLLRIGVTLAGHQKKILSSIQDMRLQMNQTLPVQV

[10] = biological target: T3, Ephrin type-B receptor 3 (Homo sapiens); settings: at 10 µM
[11] = biological target: T4, Ephrin type-B receptor 4 (Homo sapiens) (UniProt P54760); settings: at 1 µM
T4 sequence (whole entry): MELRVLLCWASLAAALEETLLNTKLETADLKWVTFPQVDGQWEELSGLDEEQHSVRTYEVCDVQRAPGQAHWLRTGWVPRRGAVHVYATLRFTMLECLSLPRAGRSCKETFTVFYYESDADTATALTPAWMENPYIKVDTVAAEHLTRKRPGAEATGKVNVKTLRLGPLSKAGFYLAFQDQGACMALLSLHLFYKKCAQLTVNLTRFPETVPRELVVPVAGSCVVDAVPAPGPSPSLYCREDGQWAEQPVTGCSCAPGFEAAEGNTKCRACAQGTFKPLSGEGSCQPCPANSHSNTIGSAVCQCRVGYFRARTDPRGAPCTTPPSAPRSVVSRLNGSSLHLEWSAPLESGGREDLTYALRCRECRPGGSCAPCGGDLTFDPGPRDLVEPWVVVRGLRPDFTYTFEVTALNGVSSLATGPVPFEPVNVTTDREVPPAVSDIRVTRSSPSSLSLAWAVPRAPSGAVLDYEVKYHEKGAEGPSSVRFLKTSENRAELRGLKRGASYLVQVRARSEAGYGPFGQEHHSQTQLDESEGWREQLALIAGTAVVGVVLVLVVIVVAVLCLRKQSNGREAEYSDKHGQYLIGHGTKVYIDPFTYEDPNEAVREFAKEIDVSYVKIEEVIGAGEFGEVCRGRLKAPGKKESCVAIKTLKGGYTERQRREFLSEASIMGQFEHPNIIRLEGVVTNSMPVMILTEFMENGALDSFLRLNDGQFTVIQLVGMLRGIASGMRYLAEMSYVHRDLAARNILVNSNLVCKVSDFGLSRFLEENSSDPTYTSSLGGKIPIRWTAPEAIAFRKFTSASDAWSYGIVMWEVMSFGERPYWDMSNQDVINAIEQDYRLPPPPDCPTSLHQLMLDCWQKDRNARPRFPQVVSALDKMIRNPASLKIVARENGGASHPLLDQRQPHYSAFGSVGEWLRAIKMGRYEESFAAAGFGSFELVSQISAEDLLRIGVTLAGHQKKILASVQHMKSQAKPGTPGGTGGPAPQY

[12] = biological target: T4, Ephrin type-B receptor 4 (Homo sapiens); settings: at 10 µM
[13] = biological target: Focal adhesion kinase 1 (Homo sapiens) (UniProt Q05397); settings: at 1 µM
Focal adhesion kinase 1 (Homo sapiens), sequence (Q05397 2-1052 limits assumed): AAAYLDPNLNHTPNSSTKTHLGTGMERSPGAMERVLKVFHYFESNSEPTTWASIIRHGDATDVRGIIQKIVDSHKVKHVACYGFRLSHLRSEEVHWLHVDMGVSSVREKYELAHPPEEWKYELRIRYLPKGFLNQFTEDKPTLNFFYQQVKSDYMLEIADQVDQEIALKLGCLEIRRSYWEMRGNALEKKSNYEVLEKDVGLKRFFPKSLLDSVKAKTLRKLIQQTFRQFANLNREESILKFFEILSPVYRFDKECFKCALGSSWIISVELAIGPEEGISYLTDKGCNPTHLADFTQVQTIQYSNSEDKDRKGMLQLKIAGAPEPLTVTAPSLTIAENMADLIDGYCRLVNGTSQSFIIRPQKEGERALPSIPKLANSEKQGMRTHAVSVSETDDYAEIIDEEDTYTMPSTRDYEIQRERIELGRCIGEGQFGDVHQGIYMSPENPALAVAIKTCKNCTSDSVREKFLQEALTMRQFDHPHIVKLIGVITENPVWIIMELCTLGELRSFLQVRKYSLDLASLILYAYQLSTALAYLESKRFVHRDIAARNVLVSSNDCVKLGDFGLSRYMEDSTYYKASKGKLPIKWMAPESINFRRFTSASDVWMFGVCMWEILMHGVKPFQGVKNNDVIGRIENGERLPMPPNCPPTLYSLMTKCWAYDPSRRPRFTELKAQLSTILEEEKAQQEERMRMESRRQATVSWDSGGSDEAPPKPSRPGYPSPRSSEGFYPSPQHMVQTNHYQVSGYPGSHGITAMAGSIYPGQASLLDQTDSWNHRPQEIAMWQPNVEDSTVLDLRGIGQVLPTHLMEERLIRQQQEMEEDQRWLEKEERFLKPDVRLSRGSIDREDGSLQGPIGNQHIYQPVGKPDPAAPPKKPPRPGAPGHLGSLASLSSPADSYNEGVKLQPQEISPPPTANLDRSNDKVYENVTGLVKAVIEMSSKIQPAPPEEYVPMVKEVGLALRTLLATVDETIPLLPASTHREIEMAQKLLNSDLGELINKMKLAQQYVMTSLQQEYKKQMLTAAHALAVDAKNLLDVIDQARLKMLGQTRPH

Ephrin type-A receptor 5 (Homo sapiens), sequence (P54756 whole entry): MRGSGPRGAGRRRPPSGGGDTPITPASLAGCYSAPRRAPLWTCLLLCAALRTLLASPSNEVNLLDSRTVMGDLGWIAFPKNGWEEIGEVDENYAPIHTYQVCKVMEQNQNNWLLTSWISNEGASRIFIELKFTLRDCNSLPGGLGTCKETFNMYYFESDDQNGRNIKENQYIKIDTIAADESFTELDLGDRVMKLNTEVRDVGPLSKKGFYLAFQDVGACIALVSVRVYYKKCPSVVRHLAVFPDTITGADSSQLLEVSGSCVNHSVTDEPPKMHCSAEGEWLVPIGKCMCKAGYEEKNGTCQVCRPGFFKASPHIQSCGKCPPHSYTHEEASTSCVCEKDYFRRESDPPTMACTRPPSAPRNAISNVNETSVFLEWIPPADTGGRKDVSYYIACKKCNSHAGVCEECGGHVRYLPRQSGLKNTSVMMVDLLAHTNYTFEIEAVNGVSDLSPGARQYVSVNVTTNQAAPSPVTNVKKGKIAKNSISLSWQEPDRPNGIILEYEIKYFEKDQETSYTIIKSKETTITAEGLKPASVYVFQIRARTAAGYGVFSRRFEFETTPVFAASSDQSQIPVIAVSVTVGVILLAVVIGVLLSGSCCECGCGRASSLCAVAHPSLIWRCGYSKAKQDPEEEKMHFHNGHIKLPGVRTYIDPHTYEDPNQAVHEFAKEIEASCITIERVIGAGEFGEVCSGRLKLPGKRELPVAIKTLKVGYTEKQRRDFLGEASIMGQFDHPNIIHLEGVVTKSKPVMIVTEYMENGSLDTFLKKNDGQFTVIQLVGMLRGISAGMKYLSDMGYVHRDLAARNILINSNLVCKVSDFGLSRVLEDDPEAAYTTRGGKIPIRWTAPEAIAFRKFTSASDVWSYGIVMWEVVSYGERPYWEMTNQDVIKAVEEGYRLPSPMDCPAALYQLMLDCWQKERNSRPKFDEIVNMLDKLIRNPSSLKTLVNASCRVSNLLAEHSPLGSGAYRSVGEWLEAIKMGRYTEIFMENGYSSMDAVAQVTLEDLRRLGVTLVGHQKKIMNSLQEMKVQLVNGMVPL
Ephrin type-A receptor 7 (Homo sapiens), sequence (Q15375 28-998 limits assumed): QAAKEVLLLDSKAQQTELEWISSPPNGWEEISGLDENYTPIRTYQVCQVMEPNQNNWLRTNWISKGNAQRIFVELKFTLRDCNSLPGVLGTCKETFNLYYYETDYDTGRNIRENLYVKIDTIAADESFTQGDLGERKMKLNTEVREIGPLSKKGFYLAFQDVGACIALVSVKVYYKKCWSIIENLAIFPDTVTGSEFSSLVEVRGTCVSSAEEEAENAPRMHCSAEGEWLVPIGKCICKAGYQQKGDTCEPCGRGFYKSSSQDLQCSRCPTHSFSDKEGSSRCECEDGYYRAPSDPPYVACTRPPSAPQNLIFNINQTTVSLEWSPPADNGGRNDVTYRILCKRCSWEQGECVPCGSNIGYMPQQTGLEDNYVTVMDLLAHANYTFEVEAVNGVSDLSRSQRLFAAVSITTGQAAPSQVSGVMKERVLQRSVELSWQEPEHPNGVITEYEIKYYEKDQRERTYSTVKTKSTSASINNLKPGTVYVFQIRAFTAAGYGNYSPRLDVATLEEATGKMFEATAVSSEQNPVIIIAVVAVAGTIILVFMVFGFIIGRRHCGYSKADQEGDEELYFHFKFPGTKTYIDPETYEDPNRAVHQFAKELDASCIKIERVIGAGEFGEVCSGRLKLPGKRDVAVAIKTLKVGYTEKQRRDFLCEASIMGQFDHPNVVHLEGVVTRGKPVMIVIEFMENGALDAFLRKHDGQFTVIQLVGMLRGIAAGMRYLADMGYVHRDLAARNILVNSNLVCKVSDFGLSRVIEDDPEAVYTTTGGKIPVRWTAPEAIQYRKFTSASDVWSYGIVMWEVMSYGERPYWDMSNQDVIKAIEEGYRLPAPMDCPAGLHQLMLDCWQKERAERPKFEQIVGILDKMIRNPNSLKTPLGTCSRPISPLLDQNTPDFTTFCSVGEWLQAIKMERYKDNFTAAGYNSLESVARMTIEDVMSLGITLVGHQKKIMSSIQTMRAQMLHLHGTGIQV
Ephrin type-A receptor 4 (Homo sapiens), sequence (P54764 whole entry): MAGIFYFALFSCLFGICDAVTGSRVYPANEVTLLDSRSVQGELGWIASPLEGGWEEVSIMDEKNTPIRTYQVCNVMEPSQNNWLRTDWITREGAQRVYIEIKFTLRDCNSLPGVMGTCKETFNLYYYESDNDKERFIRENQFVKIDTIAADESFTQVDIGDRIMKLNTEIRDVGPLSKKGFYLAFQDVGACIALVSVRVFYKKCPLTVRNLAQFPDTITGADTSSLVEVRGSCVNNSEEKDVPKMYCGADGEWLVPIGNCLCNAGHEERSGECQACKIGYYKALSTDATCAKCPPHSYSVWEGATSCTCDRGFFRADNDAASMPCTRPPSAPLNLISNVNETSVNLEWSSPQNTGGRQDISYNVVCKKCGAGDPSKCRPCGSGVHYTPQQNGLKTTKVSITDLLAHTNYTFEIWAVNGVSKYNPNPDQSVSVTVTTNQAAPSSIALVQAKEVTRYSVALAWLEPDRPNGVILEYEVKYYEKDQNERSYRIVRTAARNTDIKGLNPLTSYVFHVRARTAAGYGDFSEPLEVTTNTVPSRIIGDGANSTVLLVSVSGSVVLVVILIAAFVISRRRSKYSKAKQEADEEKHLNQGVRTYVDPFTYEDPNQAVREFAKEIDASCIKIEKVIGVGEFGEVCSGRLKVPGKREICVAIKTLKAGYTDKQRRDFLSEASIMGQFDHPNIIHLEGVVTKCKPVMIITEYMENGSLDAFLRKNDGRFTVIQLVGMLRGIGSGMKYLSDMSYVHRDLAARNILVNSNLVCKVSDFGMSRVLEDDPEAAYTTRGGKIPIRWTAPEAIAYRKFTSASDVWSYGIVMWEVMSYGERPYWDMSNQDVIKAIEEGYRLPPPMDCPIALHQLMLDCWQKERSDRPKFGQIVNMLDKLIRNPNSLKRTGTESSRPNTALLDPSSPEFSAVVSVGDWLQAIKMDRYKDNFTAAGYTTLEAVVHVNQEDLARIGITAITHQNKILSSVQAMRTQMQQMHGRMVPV

SMILES | residual activity [1] | residual activity [2] | residual activity [3] | residual activity [4] | residual activity [5] | residual activity [6] | residual activity [7] | residual activity [8] | residual activity [9] | residual activity [10] | residual activity [11] | residual activity [12] | residual activity [13]
O=C(NC(NC(=S)Nc1ccc(F)c([N+](=O)[O-])c1)C(Cl)(Cl)Cl)C(c1ccccc1)c1ccccc1 (centres undefined) | 96% | 104% | 91% | 102% | 99% | 103% | 97% | 84% | 104% (inactive) | 84% |  |  | 
O=C(Nc1ccc(Cl)cc1)c1ccccc1NCc1ccncc1 |  |  |  |  |  |  |  |  |  | 125% | 117% | 131% | 143%

From ChEMBL document CHEMBL2218924, “A broad activity screen in support of a chemogenomic map for kinase signalling research and drug discovery” (Biochem J, 2013)
